Laboratory results published in PubChem BioAssay (NCATS).
Records with an inconclusive call do not appear. Activity calls are given as the source filed them. Unless noted, calls follow the shape of the dose curve; as a rule, active = well fitted curve in the direction sought with a large enough effect; inconclusive = small, poorly fitted or top-dose-only effect, or another doubt; inactive = no such curve, though single readings can be large; an effect the other way counts as inactive or inconclusive.

Assays:
C33A = test: Primary qHTS to identify gynecologic anti-cancer compounds using libraries of approved drugs and bioactive compounds (AID 1345084); conditions: Gynecologic cancer cell panel viability, ATPlite luminescence, 48 h; series mostly up to 57.5 µM; also: % is scaled to controls: 0 for no effect and ±100 for the full control effect; nearly all actives have a fitted effect of over 55% in size
Method in brief: (§1)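 ATP-based viability (ATPlite), 1,000 cells/well, 16 h pre-incubation, 48 h compound at 37 C, 5% CO2, 15 min RT before read.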

CAOV3 = test: as above; conditions: Gynecologic cancer cell panel viability, ATPlite luminescence, 48 h; series mostly up to 57.5 µM
Method in brief: as §1

CASKI = test: as above; conditions: Gynecologic cancer cell panel viability, ATPlite luminescence, 48 h; series mostly up to 57.5 µM
Method in brief: as §1

Es-2 = test: as above; conditions: Gynecologic cancer cell panel viability, ATPlite luminescence, 48 h; series mostly up to 57.5 µM
Method in brief: as §1

HeLa = test: as above; conditions: Gynecologic cancer cell panel viability, ATPlite luminescence, 48 h; series mostly up to 57.5 µM
Method in brief: as §1

Hek293T = test: as above; conditions: Gynecologic cancer cell panel viability, ATPlite luminescence, 48 h, control line for the selectivity index; series mostly up to 57.5 µM
Method in brief: as §1

JEG-3 = test: as above; conditions: Gynecologic cancer cell panel viability, ATPlite luminescence, 48 h; series mostly up to 57.5 µM
Method in brief: as §1

OV90 = test: as above; conditions: Gynecologic cancer cell panel viability, ATPlite luminescence, 48 h; series mostly up to 57.5 µM
Method in brief: as §1

PA-1 = test: as above; conditions: Gynecologic cancer cell panel viability, ATPlite luminescence, 48 h; series mostly up to 57.5 µM
Method in brief: as §1

SKOV3 = test: as above; conditions: Gynecologic cancer cell panel viability, ATPlite luminescence, 48 h; series mostly up to 57.5 µM
Method in brief: as §1

Tov-21-G = test: as above; conditions: Gynecologic cancer cell panel viability, ATPlite luminescence, 48 h; series mostly up to 57.5 µM
Method in brief: as §1

Tov112D = test: as above; conditions: Gynecologic cancer cell panel viability, ATPlite luminescence, 48 h; series mostly up to 57.5 µM
Method in brief: as §1

[1] = Drug repurposing screens with cells derived from glioblastoma tumor samples (AID 1345199); conditions: GBM patient neurospheres viability, ATP luminescence, 48 h; also: % is scaled to controls: 0 for no effect and ±100 for the full control effect; nearly all actives have a fitted effect of over 40% in size
Method in brief: (§2)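 Four patient lines of CD133+ GBM neurospheres were screened at several concentrations; hits were retested in those lines plus three slower-growing GBM lines, using 48-hour treatment and ATP-based viability.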

astro = test: as above; conditions: viability, ATP luminescence, 48 h; series mostly up to 45.9 µM
Method in brief: as §2

[2] = molecular target: Nuclear receptor subfamily 1 group I member 2 (Rattus norvegicus) (UniProt Q9R1A7); test: qHTS assay for small molecule activators of the rat pregnane X receptor (rPXR) signaling pathway (AID 651751; call rule not given here; also: 0% is about no effect); conditions: rPXR reporter cells, luciferase (One-Glo), 24 h
Sequence of Nuclear receptor subfamily 1 group I member 2 (Rattus norvegicus) (Q9R1A7 whole entry, looked up): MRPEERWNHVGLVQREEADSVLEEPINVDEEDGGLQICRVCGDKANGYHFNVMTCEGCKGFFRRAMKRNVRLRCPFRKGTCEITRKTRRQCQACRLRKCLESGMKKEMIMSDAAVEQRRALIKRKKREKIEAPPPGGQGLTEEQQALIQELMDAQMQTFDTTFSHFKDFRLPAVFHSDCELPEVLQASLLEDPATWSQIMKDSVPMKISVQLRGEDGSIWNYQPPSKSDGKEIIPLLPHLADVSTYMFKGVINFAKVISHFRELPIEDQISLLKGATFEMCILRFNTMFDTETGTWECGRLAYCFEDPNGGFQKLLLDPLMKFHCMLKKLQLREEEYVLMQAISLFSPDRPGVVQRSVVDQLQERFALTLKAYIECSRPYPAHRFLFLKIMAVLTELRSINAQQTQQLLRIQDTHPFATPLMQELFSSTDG

[3] = qHTS assay for small molecule activators of the human pregnane X receptor (PXR) signaling pathway (AID 720659; call rule not given here; also: 0% is about no effect)
[4] = at 45.9 µM (top of the series), tumour line B
[5] = at 45.9 µM (top of the series), tumour line D
[6] = at 46.1 µM (top of the series), tumour line C
[7] = at 46 µM (top of the series), tumour line A
[8] = at 20 µM (top of the series), tumour line C
[9] = at 21.2 µM (top of the series), tumour line B
[10] = at 21.2 µM (top of the series), tumour line D

Cc1ccccc1N=Nc1ccc(N=Nc2c(O)ccc3ccccc23)c(C)c1
inactive: outcome (C33A) | outcome (CAOV3) | outcome (CASKI) | outcome (Es-2) | outcome (HeLa) | outcome (Hek293T) | outcome (JEG-3) | Potency (OV90) | outcome (PA-1) | outcome (SKOV3) | outcome (Tov-21-G) | outcome (Tov112D) | activity, negative = cell killing [1, 4] -15.7% | activity, negative = cell killing [1, 5] -2.5% | activity, negative = cell killing [1, 6] -1.06% | outcome (astro)

O=C(CN1CCNCC1)NC1CCCCC1
inactive: outcome (C33A) | outcome (CAOV3) | outcome (CASKI) | outcome (Es-2) | outcome (HeLa) | outcome (Hek293T) | outcome (JEG-3) | Potency (OV90) | outcome (PA-1) | outcome (SKOV3) | outcome (Tov-21-G) | outcome (Tov112D) | activity, negative = cell killing [1, 4] -13.1% | activity, negative = cell killing [1, 5] -7.64% | activity, negative = cell killing [1, 6] -22.5% | outcome (astro)

Cc1ccc(S(=O)(=O)NC(=O)NC2CCCCC2)cc1
inactive: outcome (C33A) | outcome (CAOV3) | outcome (CASKI) | outcome (Es-2) | outcome (HeLa) | outcome (Hek293T) | outcome (JEG-3) | Potency (OV90) | outcome (PA-1) | outcome (SKOV3) | outcome (Tov-21-G) | outcome (Tov112D) | activity, negative = cell killing [1, 4] -0.759% | activity, negative = cell killing [1, 5] 4.18% | activity, negative = cell killing [1, 6] -11.1% | outcome (astro)

NC(=O)c1ccc([N+](=O)[O-])cc1Cl
inactive: outcome (C33A) | outcome (CAOV3) | outcome (CASKI) | outcome (Es-2) | outcome (HeLa) | outcome (Hek293T) | outcome (JEG-3) | Potency (OV90) | outcome (PA-1) | outcome (SKOV3) | outcome (Tov-21-G) | outcome (Tov112D) | activity, negative = cell killing [1, 4] -9.49% | activity, negative = cell killing [1, 5] -5.61% | activity, negative = cell killing [1, 6] -36.6% | outcome (astro)

CC[C@H](C)[C@H](N)C(=O)O
inactive: outcome (C33A) | outcome (CAOV3) | outcome (CASKI) | outcome (Es-2) | outcome (HeLa) | outcome (Hek293T) | outcome (JEG-3) | Potency (OV90) | outcome (PA-1) | outcome (SKOV3) | outcome (Tov-21-G) | outcome (Tov112D) | activity, negative = cell killing [1, 4] -7% | activity, negative = cell killing [1, 5] 0.894% | activity, negative = cell killing [1, 6] 2.32% | outcome (astro)

FC(F)(F)C(Cl)Br (centres undefined)
inactive: outcome (C33A) | outcome (CAOV3) | outcome (CASKI) | outcome (Es-2) | outcome (HeLa) | outcome (Hek293T) | outcome (JEG-3) | Potency (OV90) | outcome (PA-1) | outcome (SKOV3) | outcome (Tov-21-G) | outcome (Tov112D) | activity, negative = cell killing [1, 4] -5.12% | activity, negative = cell killing [1, 5] -3.03% | activity, negative = cell killing [1, 7] -22.4% | activity, negative = cell killing [1, 6] -0.139% | outcome (astro) | max response [2] 3.38% | outcome [3]

Cc1ccc(C(C)C)c(O)c1
inactive: outcome (C33A) | outcome (CAOV3) | outcome (CASKI) | outcome (Es-2) | outcome (HeLa) | outcome (Hek293T) | outcome (JEG-3) | Potency (OV90) | outcome (PA-1) | outcome (SKOV3) | outcome (Tov-21-G) | outcome (Tov112D) | activity, negative = cell killing [1, 4] -5.11% | activity, negative = cell killing [1, 5] -0.376% | activity, negative = cell killing [1, 7] -10.8% | activity, negative = cell killing [1, 6] 0.583% | outcome (astro) | max response [2] -0.755% | outcome [3]

O=c1[nH]c2cc(C(F)(F)F)c(N3CCOCC3)cc2n(CP(=O)(O)O)c1=O
inactive: outcome (C33A) | outcome (CAOV3) | outcome (CASKI) | outcome (Es-2) | outcome (HeLa) | outcome (Hek293T) | outcome (JEG-3) | Potency (OV90) | outcome (PA-1) | outcome (SKOV3) | outcome (Tov-21-G) | outcome (Tov112D) | activity, negative = cell killing [1, 4] -1.62% | activity, negative = cell killing [1, 5] -2.48% | activity, negative = cell killing [1, 6] -20.3% | outcome (astro)

CC[N+](CC)(CC(=O)Nc1c(C)cccc1C)Cc1ccccc1
inactive: outcome (C33A) | outcome (CAOV3) | outcome (CASKI) | outcome (Es-2) | outcome (HeLa) | outcome (Hek293T) | outcome (JEG-3) | Potency (OV90) | outcome (PA-1) | outcome (SKOV3) | outcome (Tov-21-G) | outcome (Tov112D) | activity, negative = cell killing [1, 4] -20.4% | activity, negative = cell killing [1, 5] -18.5% | activity, negative = cell killing [1, 6] -28% | outcome (astro) | max response [2] 0.531% | outcome [3]

NS(=O)(=O)c1cc(C2(O)NC(=O)c3ccccc32)ccc1Cl (centres undefined)
inactive: outcome (C33A) | outcome (CAOV3) | outcome (CASKI) | outcome (Es-2) | outcome (HeLa) | outcome (Hek293T) | outcome (JEG-3) | Potency (OV90) | outcome (PA-1) | outcome (SKOV3) | outcome (Tov-21-G) | outcome (Tov112D) | activity, negative = cell killing [1, 8] 3.89% | activity, negative = cell killing [1, 9] 6.28% | activity, negative = cell killing [1, 10] -20.6% | outcome (astro)

CC(=O)SC[C@@H](Cc1ccccc1)C(=O)NCC(=O)OCc1ccccc1
inactive: outcome (C33A) | outcome (CAOV3) | outcome (CASKI) | outcome (Es-2) | outcome (HeLa) | outcome (Hek293T) | outcome (JEG-3) | Potency (OV90) | outcome (PA-1) | outcome (SKOV3) | outcome (Tov-21-G) | outcome (Tov112D) | activity, negative = cell killing [1, 8] 2.42% | activity, negative = cell killing [1, 9] -12.3% | activity, negative = cell killing [1, 10] -8.77% | outcome (astro)

O=C(O)Cc1cn(-c2ccccc2)nc1-c1ccc(Cl)cc1
inactive: outcome (C33A) | outcome (CAOV3) | outcome (CASKI) | outcome (Es-2) | outcome (HeLa) | outcome (Hek293T) | outcome (JEG-3) | Potency (OV90) | outcome (PA-1) | outcome (SKOV3) | outcome (Tov-21-G) | outcome (Tov112D) | activity, negative = cell killing [1, 4] -17.9% | activity, negative = cell killing [1, 5] -13.4% | activity, negative = cell killing [1, 6] -18.4% | outcome (astro)

CC(=O)NS(=O)(=O)c1ccc(N)cc1
inactive: outcome (C33A) | outcome (CAOV3) | outcome (CASKI) | outcome (Es-2) | outcome (HeLa) | outcome (Hek293T) | outcome (JEG-3) | Potency (OV90) | outcome (PA-1) | outcome (SKOV3) | outcome (Tov-21-G) | outcome (Tov112D) | activity, negative = cell killing [1, 4] -8.29% | activity, negative = cell killing [1, 5] -18.7% | activity, negative = cell killing [1, 7] -22.6% | activity, negative = cell killing [1, 6] -4.02% | outcome (astro) | max response [2] -2.2% | outcome [3]
